FBPA Giardia inh = blocks Giardia fructose-bisphosphate aldolase activity | A8B2U2 | purified Giardia FBPA | Potency, µM (series often up to 59.6 µM), for the others: at the top dose activity, negative = inhibition, hits mostly inhibitors | actives 0.71% (n = 290,000) | AID 2451; further: potency means the concentration at half of the fitted maximal effect; on the % scale 0 is the no-effect control and ±100 the full control effect; nearly all actives have a fitted effect of over 55% in size
Target sequence (A8B2U2 whole entry, looked up): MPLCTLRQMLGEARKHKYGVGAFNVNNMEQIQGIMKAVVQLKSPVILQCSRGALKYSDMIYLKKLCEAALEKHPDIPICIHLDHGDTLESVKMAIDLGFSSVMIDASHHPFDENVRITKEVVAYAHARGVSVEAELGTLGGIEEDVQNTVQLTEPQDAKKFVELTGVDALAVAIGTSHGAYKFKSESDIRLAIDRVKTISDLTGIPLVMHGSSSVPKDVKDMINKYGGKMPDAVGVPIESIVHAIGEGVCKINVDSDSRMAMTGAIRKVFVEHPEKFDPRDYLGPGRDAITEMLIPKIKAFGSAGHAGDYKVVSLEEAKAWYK
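40 nM FBPA preincubated 10 min at RT with compound (up to 57.5 uM final), then substrate plus GAPDH/TPI/NAD/arsenate coupling and diaphorase/resazurin added. Fluorescence read after 20 min at RT, 525/598 nm.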
LmPK inhibitor = inhibitors of Leishmania mexicana pyruvate kinase. AID 1721. actives 0.37% (n = 290,000). Potency, µM (highest dose often 57.5 µM), inactives show at the top dose activity change, negative = inhibition, actives largely listed as inhibitors. Q27686. purified LmPK, Kinase-Glo ATP luminescence, 1 h; further: potency means the concentration at half of the fitted maximal effect; on the % scale 0 is the no-effect control and ±100 the full control effect
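Purified LmPK (0.1 nM) with 0.5 mM PEP and 0.1 mM ADP in imidazole buffer pH 7.2 with MgCl2/KCl, 1 h at room temperature. ATP formed was read by luciferase luminescence and normalized to no-enzyme and uninhibited controls.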
Shiga inhibitor = blocks Shiga toxin action in Vero cells; inhibition, % at 38.7 µM; Vero cells, Shiga toxin protein synthesis inhibition reporter; AID 2315; actives 9.2% (n = 290,000); in the data active means inhibition mostly above about 28%, no sharp cut-off; inactive means mostly below about 43%; further: 0% is about no effect
NS1 inh = blocks influenza NS1 protein function. Potency, µM (top dose mostly 46.1 µM), for inactives: at the top dose activity, positive = more growth. AID 2326. actives 0.4% (n = 270,000); calls by dose curve; further: potency means the concentration at half of the fitted maximal effect; actives are rising curves; nearly all actives have a fitted effect of over 50% in size
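A cell-based growth assay was used: compounds that relieve NS1-induced slow growth of budding yeast raise OD600. Assay medium was yeast nitrogen base with ammonium sulphate and -URA supplement, pH 6.0, with 2% galactose.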
CHX counter = affects cycloheximide protein synthesis inhibition readout, counter-screen | cell reporter, cycloheximide protein synthesis inhibition counterscreen | max response, % | actives 12% (n = 300,000) | AID 2314; in the data active means max response mostly above about 13%, no sharp cut-off; inactive means mostly below about 14%; further: read at 38.3 µM for the half of the compounds with a filed dose; 0% is about no effect
* = called active by the depositor; i = inactive; ? = inconclusive; . = no result given; + = active, no number; [ ] = dose if it differs, or a comment. Only some compounds are listed: those with a hit (about 14% of all), similar ones and a draw of the others. Unless noted, the call rests on the fitted dose curve; in most records, active means well fitted curve in the direction sought with a large enough effect; inconclusive means small, poorly fitted or top-dose-only effect, or another doubt; inactive means no such curve, though single readings can be large; an effect the other way counts as inactive or inconclusive.

SMILES	FBPA Giardia inh	LmPK inhibitor	Shiga inhibitor	NS1 inh	CHX counter
Cc1cc(C)c(OCC(=O)Nc2nc3ccccc3[nH]2)c(C)c1	-0.4%	0.1%	13.5	.	10.9
CC1(C)Cc2c(cnn2-c2ccccc2)C(=O)/C1=N\NC(=O)c1ccccc1	1.6%	2.2%	-4.9	3.2%	1.7
C=CCNc1ncnc2c1cnn2-c1cccc(C)c1	-18.9%	-3.7%	+	-128.2%	34.3*
Oc1ccc(/C(Cc2ccc3ccccc3n2)=N\Nc2ccccc2)c(O)c1	?	-0.1%	69.2*	.	34.5*
COc1cc(-c2coc3cc(OCc4ccccc4)c(OC)c(O)c3c2=O)cc(O)c1OC	-6.3%	.	.	.	.
COc1ccc(C(=O)CN2C(=O)c3ccccc3C2=O)c(OC)c1	.	-13.6%	-14.8	-7.6%	14.9*
CCC(C)c1ccc(NC(=S)Nc2ccc(OC)c(OC)c2)cc1 (centres undefined)	-2.9%	3.4%	14.8	18.3%	4.7
COc1ccccc1OCCOc1ccc(C(=O)c2ccccc2)cc1	1.3%	-2.7%	7.9	-2.6%	7.1
Cc1cc(C(=O)NC2Cc3ccccc3C2)c(C)o1	0.0%	0.6%	66.4*	-39.0%	56.8*
CC(CC(=O)Nc1nc2ccccc2[nH]1)n1ccnc1 (centres undefined)	0.0%	-5.9%	-17.4	.	12.9
CC(C)(C)c1ccc(/C=C/C(=O)Nc2ccc3c(c2)OCCO3)cc1	-17.7%	.	.	.	.
COc1ccc(CNC(=O)c2cc(COc3c(F)cccc3F)on2)cc1OC	16.7%	6.1%	5.2	0.3%	-0.3
COc1ccc2c(c1)C(c1ccc(C)o1)=NNC(c1cccnc1)=N2	-1.8%	-0.3%	12.1	3.8%	0.8
COc1ccc(/C=N/N2CCOCC2)cc1O	-0.8%	-10.7%	48.0*	22.9%	28.2*
O=C(NCCN1CCCC1)c1ccccc1Cl	-2.9%	-3.9%	-13.0	2.6%	1.4
Cc1ccc(NCC(=O)N=Nc2c(O)n(C)c3ccccc23)cc1	-15.1%	1.3%	56.1*	1.1%	15.0*
CCN(CC)c1ccc(N)cc1S(=O)(=O)Nc1ccc(OC)cc1	-13.0%	1.7%	-4.9	12.2%	-1.3
COc1ccccc1C/C(N)=N/OC(=O)c1cccc([N+](=O)[O-])c1C	1.4%	-0.8%	20.9	-39.6%	15.4*
Cn1ccnc1SCC(=O)Nc1cccc2ccccc12	-4.3%	0.2%	25.0	-3.4%	38.9*
O=C(/C=C/c1ccccc1)c1ccccc1	0.2%	?	124.8*	-34.6%	45.1*
COC(=O)c1sc2ccccc2c1N	-22.4%	1.2%	60.0*	-49.3%	31.8*
CN(C)c1cccc(C(=O)NCC(c2ccco2)N(C)C)c1 (centres undefined)	-0.5%	-0.7%	75.1*	?	36.9*
COc1cc(/C=N/NC(=O)c2ccccc2)ccc1O	-1.7%	-3.2%	60.1*	1.5%	25.8*
COC(=O)c1cccc(NC(=O)/C=C/c2ccc3c(c2)OCO3)c1	-14.6%	-4.8%	21.3*	-6.8%	42.7*
COC(c1ccccc1)c1nnc(CCC(=O)NCCc2ccc(Cl)cc2)o1 (centres undefined)	1.0%	0.5%	2.8	1.4%	0.7
SMILES	FBPA Giardia inh	LmPK inhibitor	Shiga inhibitor	NS1 inh	CHX counter
CCNC(C)(C)[C@@H](SS)c1ccc(Br)cc1	.	.	.	-8.0%	.
Cc1cc(-c2ccc([N+](=O)[O-])cc2)nc2ccccc12	-12.7%	-1.6%	62.4*	.	46.4*
Cc1ccc(CC(=O)Nc2nc3ccccc3[nH]2)cc1C	0.8%	0.8%	41.2	-3.8%	27.9
COc1cc(OC)cc(-c2nnc(Nc3nc4c(F)cccc4s3)o2)c1	?	2.6%	13.8	-1.2%	5.4
OB(O)c1cc2ccccc2o1	3.8%	.	.	.	.
Cn1cccc1C(=O)NNC(=O)COc1ccccc1F	-5.3%	-4.8%	86.4*	2.5%	32.8*
O=C(c1cc2ccccc2c(=O)o1)N1CCCc2ccccc21	8.3%	2.1%	49.9	1.5%	17.3*
c1ccc(-c2nnc(-c3ccco3)o2)cc1	2.3%	?	114.6*	-63.2%	43.0*
O=C(NN=C(Cc1ccccc1)Cc1ccccc1)C1CC1	0.8%	-3.6%	27.3	.	20.9*
CN(c1ccccc1)S(=O)(=O)c1cccc(NC(=O)c2ccc3ncsc3c2)c1	-3.4%	4.7%	-6.4	0.6%	-0.9
COc1cc(/C=N/N2C(=O)C3C4C=CC(CC4)C3C2=O)ccc1O (centres undefined)	3.1%	8.5%	57.4*	.	42.4
COc1ccc(NC(=O)CSc2ncccc2C(=O)OC(C)C)cc1OC	?	35.8%	6.5	-7.7%	4.9
CCCCn1c(C)cc2c(c1=O)C1O[C@](c3ccc(OC)cc3)(Cc3cc(OC)c(OC)cc31)O2	-2.5%[12.9 µM]	-7.2%[11.5 µM]	i	9.6%	15.3*
O=C(Nc1ccc(-n2cccn2)cc1)C1CCCCN1Cc1cccc2cccnc12 (centres undefined)	-9.4%	0.7%	11.0	-7.9%	24.3*
NS(=O)(=O)c1ccc(NC(=O)COC(=O)CCc2ccccc2)cc1	1.3%	8.4%	-1.8	3.3%	-2.9
Cc1occc1C(=O)N/N=C/c1cnn(C)c1C	-1.1%	15.8µM*	62.3*	19.9%	32.7*
O=C(CSCc1ccccc1)NNc1c(F)c(F)cc(F)c1F	17.2%	-6.3%	33.9	-1.4%	9.7
O=C(N/N=C/c1c[nH]c2ccccc12)c1ccc(Br)cc1	-1.3%	-3.6%	54.3*	-19.0%	31.7*
Cc1ccccc1OCC(=O)Nc1nc2ccccc2[nH]1	?	9.0%	107.7*	.	31.6*
Cc1ccccc1CN1CCC(CNC(=O)Nc2ccc(F)cc2F)CC1	-3.3%	-6.2%	-9.3	2.7%	-2.5
Cc1cccc2c1NC(=O)C21OCC(CO)([N+](=O)[O-])CO1 (centres undefined)	-5.8%	-3.9%	-8.0	6.2%	-2.6
c1ccc(CCn2nnc3ccccc32)cc1	19.6%	-21.9%	188.7*	0.9%	50.0*
COc1cccc([C@@H]2Oc3ccc(OC)cc3C[C@H]2OC(=O)NS(=O)(=O)c2ccc(F)cc2)c1	0.6%	.	.	.	.
O=C(CSc1nc2ccccc2c(=O)n1CCCO)NCc1ccccc1	2.6%	0.0%	19.7	-1.2%	9.9
COc1ccc(C2C(=O)c3ccccc3C2=O)cc1OC	-24.1%	-7.7%	32.6	.	5.2
COc1ccc(OCCNc2cc(N3CCOCC3)ccc2[N+](=O)[O-])cc1	0.5%	3.8%	-11.7	-24.1%	13.0
O=C1c2ccccc2C(=O)C1(CO)c1ccccc1	-3.3%	-12.5%	105.5*	.	33.7*
O=Cc1c(-c2ccccc2)cc2oc3ccccc3cc1-2	4.1%	-9.4%	72.2*	0.2%	40.2*

High-throughput results deposited in PubChem BioAssay by National Center for Advancing Translational Sciences (NCATS).
